Measured values reported in PubChem BioAssay (Tox21).
Results filed as inconclusive are left out. Active and inactive are the calls of the source. Unless noted, the call rests on the fitted dose curve.

Tests used:
[1] = target: Peroxisome proliferator-activated receptor delta (Homo sapiens) (UniProt Q03181); experiment: qHTS assay to identify small molecule agonists of the peroxisome proliferator-activated receptor delta (PPARd) signaling pathway (AID 743212); further: on the % scale 0 is the no-effect control and ±100 the full control effect
Summary of the method: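 HEK293H PPARd-bla cells; 5 h preincubation 37 C/5% CO2; compound (DMSO) 37 C; LiveBLAzer B/G FRET substrate 2 h RT; fluorescence intensity.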

[2] = target: Peroxisome proliferator-activated receptor delta (Homo sapiens) (UniProt Q03181); experiment: qHTS assay to identify small molecule antagonists of the peroxisome proliferator-activated receptor delta (PPARd) signaling pathway (AID 743215; active means well fitted inhibition curve with a large enough effect in the signal ratio in the repeat runs, not every such curve was filed as active; the % refers to the signal ratio;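 further: cells stimulated with agonist L165041 at 300 nM final during compound exposure; series mostly up to about 62 µM; on the % scale 0 is the no-effect control and ±100 the full control effect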)
Summary of the method: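 PPARd UAS-bla HEK293H cells were pre-incubated 5 h at 37 C, then given test compounds in DMSO plus agonist L165041 (300 nM final). After 17 h at 37 C, beta-lactamase FRET substrate was added; fluorescence read after 2 h at room temperature.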

[3] = qHTS assay to identify small molecule agonists of the farnesoid-X-receptor (FXR) signaling pathway - cell viability counter screen (AID 743218; active means well fitted curve in the direction sought with a large enough effect in the repeat runs; an effect the other way counts as inactive or inconclusive; further: on the % scale 0 is the no-effect control and ±100 the full control effect; nearly all actives have a fitted effect of over 45% in size)
Summary of the method: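 FXR-UAS-bla HEK 293T cells, plated 5 h at 37 C, were exposed to compounds for 16 h at 37 C. CellTiter-Glo was then added to the same wells as the bla readout; luminescence read after 30 min at room temperature.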

[4] = qHTS assay to identify small molecule antagonists of the farnesoid-X-receptor (FXR) signaling pathway - cell viability counter screen (AID 743221; active means well fitted cell-killing curve with a large enough effect in the repeat runs, not every such curve was filed as active; further: on the % scale 0 is the no-effect control and ±100 the full control effect; nearly all actives have a fitted effect of over 50% in size)
Summary of the method: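 GeneBLAzer FXR-UAS-bla HEK 293T cells, compound plus chenodeoxycholic acid (50 uM final), 16 h at 37 C. CellTiter-Glo added to the same wells after the beta-lactamase read; luminescence read after 30 min at room temperature as viability.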

[5] = target: Vitamin D3 receptor (Homo sapiens) (UniProt P11473); experiment: qHTS assay to identify small molecule agonists of the vitamin D receptor (VDR) signaling pathway (AID 743222); further: on the % scale 0 is the no-effect control and ±100 the full control effect
Summary of the method: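 VDR-bla cells were plated 4 h at 37C/5% CO2, then exposed to compounds in DMSO for 16 h. After LiveBLAzer B/G FRET substrate addition and 2 h at room temperature, beta-lactamase reporter fluorescence was read.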

[6] = target: Vitamin D3 receptor (Homo sapiens) (UniProt P11473); experiment: qHTS assay to identify small molecule antagonists of the vitamin D receptor (VDR) signaling pathway (AID 743223; active means well fitted inhibition curve with a large enough effect in the signal ratio in the repeat runs, not every such curve was filed as active; the % refers to the signal ratio; further: on the % scale 0 is the no-effect control and ±100 the full control effect)
Summary of the method: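 VDR-bla cells were treated with compound plus 3 nM final 1alpha,25-dihydroxyvitamin D3 for 16 h at 37C. Beta-lactamase reporter read by B/G FRET substrate fluorescence after 2 h at room temperature. qHTS format.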

[7] = qHTS assay to identify small molecule agonists of the vitamin D receptor (VDR) signaling pathway - cell viability counter screen (AID 743224; active means well fitted curve in the direction sought with a large enough effect in the repeat runs; an effect the other way counts as inactive or inconclusive; further: series mostly up to about 63 µM; on the % scale 0 is the no-effect control and ±100 the full control effect; nearly all actives have a fitted effect of over 50% in size)
Summary of the method: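 VDR-bla cells were preincubated 4 h at 37C/5% CO2, then exposed to compounds for 16 h. After the 2 h room-temperature bla FRET read, CellTiter-Glo was added to the same wells and luminescence read after 30 min.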

[8] = qHTS assay to identify small molecule antagonists of the vitamin D receptor (VDR) signaling pathway - cell viability counter screen (AID 743225; active means well fitted curve in the direction sought with a large enough effect in the repeat runs; an effect the other way counts as inactive or inconclusive; further: on the % scale 0 is the no-effect control and ±100 the full control effect; nearly all actives have a fitted effect of over 50% in size)
Summary of the method: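 VDR-UAS-bla HEK 293T cells were plated and incubated 4 h at 37C, then dosed with compound plus 3 nM (final) 1-alpha,25-dihydroxyvitamin D3 for 16 h. After the 2 h beta-lactamase read, viability in the same wells was read as CellTiter-Glo luminescence after 30 min at room temperature.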

[9] = qHTS assay to identify small molecule agonists of the NFkB signaling pathway - cell viability counter screen (AID 1159515); further: series mostly up to about 61 µM; on the % scale 0 is the no-effect control and ±100 the full control effect; nearly all actives have a fitted effect of over 55% in size
Summary of the method: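 NFkB-bla ME-180 cells, 2,000/well, were plated overnight at 37 C, 5% CO2, then exposed to compounds in DMSO for 5 hr. After the bla FRET read, CellTiter-Glo was added to the same wells; luminescence was read after 30 min at room temperature.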

[10] = qHTS assay to identify small molecule agonists of the endoplasmic reticulum stress response signaling pathway (AID 1159516; active means well fitted activation curve with a large enough effect in the signal ratio in the repeat runs, not every such curve was filed as active; the % refers to the signal ratio; further: on the % scale 0 is the no-effect control and ±100 the full control effect)
Summary of the method: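 CellSensor ESRE-bla HeLa cells, carrying a beta-lactamase reporter driven by the ER stress response element, were plated overnight and exposed to compounds for 5 hr at 37 C. Reporter activity was read as FRET substrate fluorescence after 2 hr at room temperature.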

[11] = qHTS assay to identify small molecule agonists of the endoplasmic reticulum stress response signaling pathway - cell viability counter screen (AID 1159517); further: series mostly up to about 61 µM; on the % scale 0 is the no-effect control and ±100 the full control effect; nearly all actives have a fitted effect of over 50% in size
Summary of the method: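 HeLa cells carrying an ESRE-driven beta-lactamase reporter receive compound for 5 hr at 37 C. Cell viability is then gauged with CellTiter-Glo by luminescence, 30 min at room temperature.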

[12] = qHTS assay to identify small molecule antagonists of the retinoid-related orphan receptor gamma (ROR-gamma) signaling pathway - cell viability counter screen (AID 1159520; active means well fitted curve in the direction sought with a large enough effect in the repeat runs; an effect the other way counts as inactive or inconclusive)
Summary of the method: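 Cytotoxicity was read from cellular ATP (CellTiter-Glo luminescence) after 16 hr at 37 C with 1 uM doxycycline induction. The inducer was added 2 hr after compound transfer to Tet-on ROR gamma CHO cells.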

[13] = target: Nuclear receptor ROR-gamma (Homo sapiens) (UniProt P51449); experiment: qHTS assay to identify small molecule antagonists of the retinoid-related orphan receptor gamma (ROR-gamma) signaling pathway (AID 1159521; active means well fitted curve in the direction sought with a large enough effect in the repeat runs; an effect the other way counts as inactive or inconclusive)
Summary of the method: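 Tet-on ROR-gamma CHO cells with ROR response element-luciferase reporter; compounds added 2 hr before 1 uM doxycycline induction, then 16 hr at 37 C. Antagonism scored as decreased ONE-Glo luminescence.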

[14] = qHTS assay to identify small molecule agonists of the AP-1 signaling pathway - cell viability counter screen (AID 1159525); further: nearly all actives have a fitted effect of over 55% in size
Summary of the method: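 Luminescent ATP readout (Cell Titer Glo, 30 min RT), normalised to DMSO and tetra n-octyl ammonium bromide controls. Cells were ME-180 AP-1-bla in 0.5% dialyzed FBS Opti-MEM, with a 5 h, 37 °C compound exposure.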

[15] = qHTS assay to identify small molecule agonists of the AP-1 signaling pathway (AID 1159526); further: on the % scale 0 is the no-effect control and ±100 the full control effect
[16] = target: Retinoic acid receptor RXR-alpha (Homo sapiens) (UniProt P19793); experiment: qHTS assay to identify small molecule agonists of the RXR signaling pathway (AID 1159527); further: on the % scale 0 is the no-effect control and ±100 the full control effect; nearly all actives have a fitted effect of over 35% in size
Summary of the method: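 GeneBLAzer RXR-alpha-UAS-bla HEK 293T cells in 2% charcoal-stripped FBS medium were exposed to compounds for 16 hr at 37 C in agonist mode. Beta-lactamase reporter read as 460/530 nm FRET ratio after 2 hr substrate loading.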

[17] = qHTS assay to identify small molecule antagonists of the peroxisome proliferator-activated receptor delta (PPARd) signaling pathway - cell viability counter screen (AID 743213; active means well fitted curve in the direction sought with a large enough effect in the repeat runs; an effect the other way counts as inactive or inconclusive)
Summary of the method: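 CellTiter-Glo was added to PPARd-bla HEK293H wells following 17 h compound treatment in the presence of 300 nM L165041. Luminescence was recorded after 30 min at room temperature.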

[18] = target: Bile acid receptor (Homo sapiens) (UniProt Q96RI1); experiment: qHTS assay to identify small molecule antagonists of the farnesoid-X-receptor (FXR) signaling pathway (AID 743217; active means well fitted inhibition curve with a large enough effect in the signal ratio in the repeat runs, not every such curve was filed as active; the % refers to the signal ratio; further: on the % scale 0 is the no-effect control and ±100 the full control effect)
Summary of the method: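 FXR-UAS-bla HEK 293T cells pre-incubated 5 h at 37 °C, then exposed to compounds with chenodeoxycholic acid (50 uM final) for 16 h at 37 °C. Beta-lactamase reporter read by LiveBLAzer B/G FRET substrate fluorescence after 2 h at room temperature.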

[19] = target: Bile acid receptor (Homo sapiens) (UniProt Q96RI1); experiment: qHTS assay to identify small molecule agonists of the farnesoid-X-receptor (FXR) signaling pathway (AID 743220; active means well fitted activation curve with a large enough effect in the signal ratio in the repeat runs, not every such curve was filed as active; the % refers to the signal ratio; further: on the % scale 0 is the no-effect control and ±100 the full control effect)
Summary of the method: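 Beta-lactamase reporter under UAS control in GeneBLAzer FXR HEK 293T cells (5000/well) measured with LiveBLAzer FRET substrate after 2 h at room temperature. Compound exposure lasted 16 h at 37C.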

[20] = qHTS assay to identify small molecule agonists of the peroxisome proliferator-activated receptor delta (PPARd) signaling pathway - cell viability counter screen (AID 743211; active means well fitted curve in the direction sought with a large enough effect in the repeat runs; an effect the other way counts as inactive or inconclusive; further: on the % scale 0 is the no-effect control and ±100 the full control effect; nearly all actives have a fitted effect of over 55% in size)
Summary of the method: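 PPARd-bla HEK293H cells (3000/well) were pre-incubated 5 h at 37 C, then exposed to compound for 17 h at 37 C. After 2 h with LiveBLAzer substrate, CellTiter-Glo was added to the same wells; luminescence read after 30 min at room temperature.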

Sequence of Bile acid receptor (Homo sapiens) (Q96RI1 whole entry, looked up): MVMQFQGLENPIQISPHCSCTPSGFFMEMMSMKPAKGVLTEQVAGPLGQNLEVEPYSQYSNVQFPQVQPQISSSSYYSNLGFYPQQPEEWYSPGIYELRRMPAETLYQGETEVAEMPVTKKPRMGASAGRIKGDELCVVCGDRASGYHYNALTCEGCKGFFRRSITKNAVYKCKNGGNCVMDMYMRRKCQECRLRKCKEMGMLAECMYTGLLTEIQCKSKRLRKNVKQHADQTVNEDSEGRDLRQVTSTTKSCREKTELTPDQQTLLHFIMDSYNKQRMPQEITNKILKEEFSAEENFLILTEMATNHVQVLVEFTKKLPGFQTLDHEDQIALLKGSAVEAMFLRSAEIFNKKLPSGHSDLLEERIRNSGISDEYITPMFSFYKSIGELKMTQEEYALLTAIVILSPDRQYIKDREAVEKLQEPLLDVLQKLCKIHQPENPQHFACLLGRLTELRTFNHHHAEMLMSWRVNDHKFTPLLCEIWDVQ
Sequence of Retinoic acid receptor RXR-alpha (Homo sapiens) (P19793 whole entry, looked up): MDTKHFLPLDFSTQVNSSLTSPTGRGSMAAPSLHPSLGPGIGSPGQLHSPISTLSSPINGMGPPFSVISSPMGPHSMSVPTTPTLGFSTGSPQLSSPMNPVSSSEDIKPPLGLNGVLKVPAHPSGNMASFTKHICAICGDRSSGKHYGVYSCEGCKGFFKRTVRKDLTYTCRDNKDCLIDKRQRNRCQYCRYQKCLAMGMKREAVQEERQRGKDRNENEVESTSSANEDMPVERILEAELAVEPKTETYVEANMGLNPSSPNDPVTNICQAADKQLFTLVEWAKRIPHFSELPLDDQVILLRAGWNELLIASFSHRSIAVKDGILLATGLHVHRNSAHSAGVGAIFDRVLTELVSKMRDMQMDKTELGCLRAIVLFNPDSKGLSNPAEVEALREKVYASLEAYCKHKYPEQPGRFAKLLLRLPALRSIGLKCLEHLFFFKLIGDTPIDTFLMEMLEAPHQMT
Sequence of Vitamin D3 receptor (Homo sapiens) (P11473 whole entry, looked up): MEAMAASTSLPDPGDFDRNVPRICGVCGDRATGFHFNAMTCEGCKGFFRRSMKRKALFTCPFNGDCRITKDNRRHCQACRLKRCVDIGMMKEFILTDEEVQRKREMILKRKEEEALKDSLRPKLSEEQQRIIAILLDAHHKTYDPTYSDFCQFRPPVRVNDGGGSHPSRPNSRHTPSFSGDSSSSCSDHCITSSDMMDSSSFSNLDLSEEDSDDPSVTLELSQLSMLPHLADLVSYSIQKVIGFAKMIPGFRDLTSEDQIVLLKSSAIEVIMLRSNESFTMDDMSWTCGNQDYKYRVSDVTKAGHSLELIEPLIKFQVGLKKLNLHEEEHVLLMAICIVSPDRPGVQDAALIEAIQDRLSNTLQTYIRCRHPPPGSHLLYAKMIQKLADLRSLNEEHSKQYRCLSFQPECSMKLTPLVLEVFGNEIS
Sequence of Peroxisome proliferator-activated receptor delta (Homo sapiens) (Q03181 whole entry, looked up): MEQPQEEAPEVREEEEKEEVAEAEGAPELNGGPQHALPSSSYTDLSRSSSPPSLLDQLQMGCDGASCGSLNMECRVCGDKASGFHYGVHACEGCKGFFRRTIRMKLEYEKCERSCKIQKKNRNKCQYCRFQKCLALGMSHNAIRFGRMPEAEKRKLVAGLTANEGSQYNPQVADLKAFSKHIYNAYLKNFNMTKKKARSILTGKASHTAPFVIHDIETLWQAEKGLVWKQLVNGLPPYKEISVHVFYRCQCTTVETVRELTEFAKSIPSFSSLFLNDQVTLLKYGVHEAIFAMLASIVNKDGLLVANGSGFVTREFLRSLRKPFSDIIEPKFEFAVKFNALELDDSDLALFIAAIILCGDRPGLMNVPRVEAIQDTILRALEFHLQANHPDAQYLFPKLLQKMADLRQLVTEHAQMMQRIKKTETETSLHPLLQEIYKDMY

CC(COc1ccccc1)NN (centres undefined)
inactive: outcome [1] | outcome [2] | outcome [3] | outcome [4] | outcome [5] | outcome [6] | outcome [7] | outcome [8] | outcome [9] | outcome [10] | outcome [11] | outcome [12] | Potency [13] | outcome [14] | outcome [15] | Potency [16]

CC(CC=O)CC(C)(C)C (centres undefined)
inactive: outcome [1] | outcome [17] | outcome [2] | outcome [18] | outcome [3] | outcome [19] | outcome [4] | outcome [5] | outcome [6] | outcome [7] | outcome [8] | outcome [9] | outcome [10] | outcome [11] | outcome [12] | Potency [13] | outcome [14] | outcome [15] | Potency [16]

COc1cc2c(cc1OC)-c1cc3ccc(OC)c(OC)c3c[n+]1CC2
inactive: outcome [20] | outcome [3] | outcome [4] | outcome [5] | outcome [7] | outcome [9] | outcome [10] | outcome [11] | outcome [12] | Potency [13] | outcome [14] | outcome [15] | Potency [16]

C=COCC1CCC(COC=C)CC1 (centres undefined)
inactive: outcome [20] | outcome [17] | outcome [4] | outcome [5] | outcome [6] | outcome [7] | outcome [8] | outcome [9] | outcome [10] | outcome [11] | outcome [12] | Potency [13] | outcome [14] | outcome [15] | Potency [16]

CN(C)CCCCCCN(C)C
inactive: outcome [20] | outcome [18] | outcome [3] | outcome [19] | outcome [4] | outcome [5] | outcome [6] | outcome [7] | outcome [9] | outcome [10] | outcome [11] | outcome [12] | Potency [13] | outcome [14] | outcome [15] | Potency [16]

CC1(C)OC[C@@H](COC(=O)CCc2ccc(OC[C@@H](O)CNCCNC(=O)N3CCOCC3)cc2)O1
inactive: outcome [20] | outcome [17] | outcome [4] | outcome [5] | outcome [6] | outcome [7] | outcome [8] | outcome [9] | outcome [10] | outcome [11] | outcome [12] | Potency [13] | outcome [14] | outcome [15] | Potency [16]

Cc1ccccc1N=C(N)N=C(N)N
inactive: outcome [1] | outcome [17] | outcome [2] | outcome [5] | outcome [7] | outcome [8] | outcome [9] | outcome [10] | outcome [11] | outcome [12] | Potency [13] | outcome [14] | outcome [15] | Potency [16]

CN1CCN(c2cc3c(nn2)Oc2ccccc2N3C)CC1
inactive: outcome [1] | outcome [17] | outcome [2] | outcome [3] | outcome [4] | outcome [5] | outcome [6] | outcome [7] | outcome [9] | outcome [10] | outcome [11] | activity, negative = cytotoxicity [12] 0.179% [at 19 µM] | activity change, negative = inhibition [13] 55.1% [at 19 µM] | viability change, negative = cytotoxic [14] 4.25% [at 15.8 µM] | activation [15] 0.803% [at 15.8 µM] | activation [16] 10.7% [at 15.8 µM]
